Screening results (PubChem)
Hits are enriched below; roughly 2.7% of the tested compounds scored in any of these assays.
TRPM1 prom inh: reduces MITF-dependent TRPM1 promoter luciferase signal | SK-MEL-5 TRPM1 promoter luciferase, 24 h | inhibition, % at 12.5 µM | 330,000 compounds, 0.83% hits;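 active = mean inhibition across replicates of 60% or more, whatever share of single replicates reaches that level; inconclusive = some that reach 60%, reason not given; inactive = mean inhibition across replicates below 60%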
HIF-2a block: HIF-2a inhibition; 786-0 RCC cells HIF-2a reporter, luciferase luminescence, overnight; inhibition, % at 18.8 µM; 360,000 compounds, 0.72% hits; AID 624352;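 active = inhibition of the luminescence signal of 40% or more relative to plate controls, in a single-dose primary screen at 18.75 µM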
Peg3 prom inh: Peg3 promoter activity inhibition; HeLa PEG-Prom luciferase reporter, luminescence, overnight; inhibition, % at 20 µM; 360,000 compounds, 1.7% hits; AID 588405;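 active = inhibition of at least 50% at 20 µM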
Shn3 3UTR inh: inhibitors of Schnurri-3 3'UTR reporter in osteoblasts | Clone20 osteoblast Shn3 3'UTR firefly luciferase, 24 h | inhibition, % at 12.5 µM | 360,000 compounds, 0.52% hits;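 active = mean inhibition of at least 75% with every replicate also reaching 75%; inconclusive = mean inhibition at least 75% but some replicate below; inactive = mean inhibition below 75%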;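 note: 0% = median of neutral control wells and 100% = pilot-screen positive control compound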
KKLEB cytotox: reduces viability of KKLEB cystic fibrosis airway cells; activity change (cytotoxicity), % at 5 µM; 360,000 compounds, 0.36% hits; KKLEB CF airway cells viability, ATPlite luminescence, overnight; active compounds read low; cells stimulated with P. aeruginosa culture filtrate;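 active = corrected activity change at or below -50% at 5 µM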
CF NFkB inh: inhibitors of cystic fibrosis induced NF-kB. KKLEB NF-kB-GFP reporter, PAF-induced, GFP fluorescence overnight. inhibition, % at 5 µM. 360,000 compounds, 0.86% hits. AID 588850;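 active = at least 50% inhibition at 5 µM, scaled per plate between neutral and stimulator controls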;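 note: PAF is a Pseudomonas aeruginosa culture filtrate used as stimulus; plate controls were PAF-stimulated DMSO wells for no effect and unstimulated DMSO wells for full effect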
Active calls of the source: *; ? = inconclusive; . = not tested or not shown; ! = not confirmed by another sample.

SMILES	TRPM1 prom inh	HIF-2a block	Peg3 prom inh	Shn3 3UTR inh	KKLEB cytotox	CF NFkB inh
O=C(N/N=C/c1cc(Br)ccc1O)c1ccncc1	76*	-1	31	81	-10	21
CCOC(=O)c1ccc(N=Nc2c(C)[nH]n(-c3ccccc3)c2=O)cc1	7	-23	8	9	0	-28
CC[C@@H](C)[C@H](NC(=O)OCc1ccccc1)c1nnc([C@@H](NC(=O)OCc2ccccc2)[C@@H](C)CC)o1	-7	10	4	30	-8	13
COc1ccc(/C=C2\SC(=S)N(CCCC(=O)Nc3ccccn3)C2=O)cc1OC	-9	40*	17	5	-2	6
CC12CCC(C/C1=N\N=C1\NC(=O)/C(=C\c3ccc(Cl)cc3)S1)C2(C)C (stereo unspecified)	-6	-84	-30	28	-94*	89*
O=C(NC(Nc1ncc(S(=O)(=O)c2ccc([N+](=O)[O-])cc2)s1)(C(F)(F)F)C(F)(F)F)c1ccc(Cl)cc1	18	-3	42	23	-55*	50
O=C(CSc1ccc(Cl)cc1)Nc1cccc(-c2nc3ccccc3[nH]2)c1	1	3	51*	-8	-9	-43
CC(C)Nc1ncnc2c1ncn2[C@H]1CN(Cc2ccc(F)cc2)C[C@@H](CO)O1	.	-10	-8	6	-3	3
CC(=O)[C@@]1(O)CC[C@H]2[C@@H]3CCC4=CC(=O)CC[C@]4(C)[C@H]3[C@@H](O)C[C@@]21C	-10	20	-13	9	30	48
C(=N\N1CCN(Cc2ccccc2)CC1)/c1ccc(-c2ccccc2)cc1	-6	11	-4	89*	-2	-7
COc1ccc(OC)c(N2C(=O)c3ccccc3C2c2nnnn2-c2ccc3c(c2)OCCO3)c1 (stereo unspecified)	.	-4	.	.	.	.
NC(=S)NN=C1c2cc(OCCN3CCOCC3)ccc2-c2ccc(OCCN3CCOCC3)cc21	79*	19	107*	22	-38	-51
CC(=O)c1ccc(NC(=O)COC(=O)c2c3c(nc4ccccc24)/C(=C\c2cccs2)CCC3)cc1	40	9	56*	7	-4	2
CC(=O)Nc1ccc(NC(=O)CCCSc2nc3ccccc3s2)cc1	14	2	-11	-36	-1	-17
COCCNC(=O)C1CCCN(C(=O)c2ccc(SC(F)(F)F)cc2)CC1 (stereo unspecified)	.	14	-4	-1	-11	3
CN1CCN(CC(=O)Nc2nc3c(s2)CCCC3)CC1	6	-8	-3	9	1	-3
CCCCNC(=O)C(NC(=O)c1cnccn1)C(=O)c1ccccc1 (stereo unspecified)	.	9	.	.	.	.
Cc1ccc(NC(=O)CSc2nc3ccccc3c3nc(CCn4cncc4C)nn23)c(C)c1	-14	6	96*	5	-19	5
O=C1C=CC(=O)N1c1ccc(O)cc1	7	-1	110*	6	1	12
CC1(C)Cc2ccccc2C2=NNC(=O)C2=N1	96*	34	50	12	0	75*
O=C(Nc1cccnc1)C1Cc2c(-c3ccc4c(c3)OCO4)ccnc2O1 (stereo unspecified)	.	19	30	43	8	-2
Oc1ccc(-c2n[nH]c(C(F)(F)F)c2-c2ccccc2)c(O)c1	8	12	12	87*	-20	6
CC1(C(=O)Nc2cnc3ccccc3c2)CCN1C(=O)C/C=C/c1ccccc1 (stereo unspecified)	.	-5	19	10	-6	9
COc1cc(Br)cc(/C=N/NC(=O)Cc2ccc(C(F)(F)F)cc2[N+](=O)[O-])c1O	13	18	54*	20	6	-5
CCc1nc2c(OCc3cccc(Cl)c3)cccn2c1N(C)C(=O)C1CC1	.	13	18	6	2	-35
SMILES	TRPM1 prom inh	HIF-2a block	Peg3 prom inh	Shn3 3UTR inh	KKLEB cytotox	CF NFkB inh
CCOC(=O)c1ccc(NC(=O)c2nc(S(=O)(=O)Cc3ccccc3)ncc2Cl)cc1	78*	89*	110*	96*	-66*	95*
CC(=O)N(C)c1ccc(OCC(O)Cn2c(C)nc3ccccc32)cc1 (stereo unspecified)	16	16	10	71	-7	-15
CCCCCCCC[n+]1cccc(C(=O)N(CC)CC)c1	14	18	14	-1	-5	7
O=C(Nc1ccccc1)NC1(C(=O)NCc2ccc3c(c2)OCO3)CCCCC1	-2	20	14	-6	6	2
Cc1nc2ccccc2n1C(c1cccnc1)c1nc2ccccc2[nH]1 (stereo unspecified)	.	-50	.	.	.	.
Nn1c(COc2ccccc2F)nnc1SCC(=O)NCC1CCCO1 (stereo unspecified)	.	8	0	-1	6	-9
C[C@H](O)[C@@H]1CN2CCc3c([nH]c4ccccc34)[C@@H]2C[C@@H]1N(C)C(=O)Nc1cccc2ccccc12	.	6	3	5	-12	0
CC(C)C[C@H]1CNC(=S)N1CC1CCCN1C[C@H](Cc1ccccc1)N1C[C@H](Cc2ccc(O)cc2)N(CC2CCCCCC2)C1=S (stereo partly specified)	25	-2	66*	34	-3	28
Cc1ccc(S(=O)(=O)N(C)C[C@H]2OCCCC[C@@H](C)Oc3ccc(NC(=O)Cc4ccccc4)cc3C(=O)N([C@H](C)CO)C[C@@H]2C)cc1	.	7	0	6	-4	16
COc1ccc(C(CNC(=O)Cc2cc(OC)c(OC)c(OC)c2)N2CCCC2)cc1 (stereo unspecified)	-12	18	0	-11	0	-4
CCCCNC(=O)C1(C)CCN1C(=O)c1cccc(OC(C)=O)c1C (stereo unspecified)	.	4	2	-14	4	-17
CN(C)c1ccc(-c2csc(C(O)c3ccc(F)c(F)c3)n2)cc1 (stereo unspecified)	.	-215	-219	-27	-13	11
COc1ccc(NC(=S)NC(NC(=O)c2cccc(Cl)c2)C(Cl)(Cl)Cl)c([N+](=O)[O-])c1 (stereo unspecified)	-13	-40	34	33	6	24
O=[N+]([O-])c1cc(Cl)c2cccnc2c1O	8	9	34	-10	11	3
N=c1c2c(n(Cc3ccc(F)cc3)c3c1CCC3)CCCC2	33	12	-1	52	10	-7
O=[N+]([O-])c1cccc2cnccc12	6	10	-6	26	-9	6
COC(=O)CSC1=C(C#N)C(=O)NC(c2ccccc2)S1 (stereo unspecified)	74*	18	84*	7	5	-34
COC(=O)c1ccc2nc(NC(=O)C(C)C)sc2c1	-49	-148	-240	-58	-6	-1
COc1nc(Nc2nc3ccccc3c(=O)[nH]2)nc2ccc(C)cc12	26	-41	98*	52	0	48
OCCNc1c2ccccc2nc2c(F)c(F)c(F)c(F)c12	81*	97*	101*	-23	-8	9
COCCn1c(C)cc(C(=O)COC(=O)c2cc3c(s2)CCC3)c1C	-12	-144	-220	-67	7	0
COCCCn1[nH]c2c3c(ccc2c1=O)C(=O)c1ccccc1C3=O	61*	-82	-39	-20	1	-3
CCCCNCC(O)(c1ccc(Cl)cc1)c1ccc(Cl)cc1	-16	18	63*	61	-21	18
C(#Cc1ccccc1)C[N+]1(CC#Cc2ccccc2)CCCCC1	44	9	14	86*	-9	4
